Values joined by “and” are separate entries in the source; they are usually repeats but may differ in a detail not shown here. Identical values can stand only once. Inconclusive results are not listed. Entries that show only a call come without a potency. A number with no mark means an inactive call. Active and inactive are the calls of the source. Unless noted, calls come from the whole dose curve; as a rule, active = well fitted curve in the direction sought with a large enough effect; inconclusive = small, poorly fitted or top-dose-only effect, or another doubt; inactive = no such curve, though single readings can be large; an effect the other way counts as inactive or inconclusive.
Assays:
[1] = qHTS to identify inhibitors of the type 1 interferon - major histocompatibility complex class I in skeletal muscle: primary screen against the NCATS Mechanism Interrogation Plate v5.0 (MIPE) Libary (AID 1347411); note: nearly all actives have a fitted effect of over 65% in size; note: potency is the fitted concentration of half-maximal effect
Outline: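 Seed engineered human myoblasts (HLA-B HiBit) in medium without dexamethasone containing 4 ng/ml IFN-beta; after 1 hr add compound titrations (top 46 uM final). Incubate 24 hrs at 37 C, lyse 10 min with HiBiT reagent, read luminescence.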

[2] = target: Protein phosphatase 1D (Homo sapiens) (UniProt O15297); assay: RapidFire Mass Spectrometry qHTS Assay for Modulators of WT P53-Induced Phosphatase 1 (WIP1) (AID 1347424);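 note: amount of dephosphorylated VEPPL-S-QETFS peptide product formed by WIP1; series mostly up to about 63 µM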
Chain of Protein phosphatase 1D (Homo sapiens) (O15297 whole entry, looked up): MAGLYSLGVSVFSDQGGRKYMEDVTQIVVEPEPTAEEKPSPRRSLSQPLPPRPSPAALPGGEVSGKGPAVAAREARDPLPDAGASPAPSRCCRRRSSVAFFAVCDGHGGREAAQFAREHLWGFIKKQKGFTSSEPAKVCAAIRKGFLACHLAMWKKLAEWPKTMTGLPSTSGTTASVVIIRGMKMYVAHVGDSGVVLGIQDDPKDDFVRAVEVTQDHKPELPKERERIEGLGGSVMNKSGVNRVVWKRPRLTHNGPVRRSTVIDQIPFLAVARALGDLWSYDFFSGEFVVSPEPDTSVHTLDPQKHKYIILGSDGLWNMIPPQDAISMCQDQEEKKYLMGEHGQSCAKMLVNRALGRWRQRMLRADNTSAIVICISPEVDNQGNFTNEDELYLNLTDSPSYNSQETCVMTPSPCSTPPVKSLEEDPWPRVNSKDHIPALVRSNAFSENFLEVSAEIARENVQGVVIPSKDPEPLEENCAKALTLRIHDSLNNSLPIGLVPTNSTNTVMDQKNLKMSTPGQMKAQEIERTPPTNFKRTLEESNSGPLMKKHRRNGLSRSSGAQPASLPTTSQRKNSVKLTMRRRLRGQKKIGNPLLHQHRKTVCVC
Outline: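 RapidFire mass spectrometry measured dephosphorylated peptide after 5 min room-temperature reaction of 2 uM VEPPL-pS-QETFS with 10 nM WIP1 (50 mM Tris-HCl pH 7.5, 30 mM MgCl2, 0.1 mM EGTA, BSA), following 1 hr compound preincubation; 1 uM isotope-labelled product standard.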

[3] = target: Protein phosphatase 1D (Homo sapiens) (UniProt O15297); assay: Rhodamine-PBP qHTS Assay for Modulators of WT P53-Induced Phosphatase 1 (WIP1) (AID 1347425)
Outline: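 5 nM WIP1 + 10 uM Rh-PBP, 50 mM Tris pH 7.5, 30 mM MgCl2, 1 mM TCEP, 0.1 mM EGTA, BSA; cpds pinned, 1 hr RT; + 10 uM phosphopeptide; fluorescence 1-min reads x 11 min; delta = f1 - f0.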

[4] = Primary qHTS for inhibitors of La Crosse Virus (LACV) - induced cell death in SH-SY5Y cells (AID 1508616);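 note: top concentration of the series differs between compounds; higher means more rescue of cells from virus-induced death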
Outline: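 SH-SY5Y, 6000 cells/well; cpd via pin tool in DMSO; LACV 0.01 MOI; 6 d 37C 5% CO2; ATPLite, 5 min RT; luminescence normalized to ±virus DMSO controls.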

[5] = target: Calcium and integrin-binding protein 1 (Homo sapiens) (UniProt Q99828); assay: Primary qHTS for Identification of Calcium Integrin Binding Protein 1 (CIB1) Competitor (AID 1508620);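 note: GST tagged CIB1 binding a fluorescein labelled alphaIIb integrin peptide tracer; top concentration of the series differs between compounds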
Chain of Calcium and integrin-binding protein 1 (Homo sapiens) (Q99828 whole entry, looked up): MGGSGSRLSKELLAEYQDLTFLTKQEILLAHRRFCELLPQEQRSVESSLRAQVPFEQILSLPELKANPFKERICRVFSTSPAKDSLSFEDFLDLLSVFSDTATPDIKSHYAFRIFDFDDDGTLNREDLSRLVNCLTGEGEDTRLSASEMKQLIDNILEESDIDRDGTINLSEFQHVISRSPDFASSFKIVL
Outline: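 CIB1-GST (1 uM final) and compound incubated 15 min at room temperature before adding FITC-alphaIIb peptide tracer (100 nM final). Competition for binding read by fluorescence polarization (ex 480, em 540) after another 15 min at room temperature.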

[6] = Primary qHTS for small molecule stabilizers of the endoplasmic reticulum resident proteome: Secreted ER Calcium Modulated Protein (SERCaMP) assay (AID 1508630); note: potency is the fitted concentration of half-maximal effect
Outline: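 The SH-SY5Y reporter protocol was run at 3 concentrations up to 38.3 uM (primary) or 11 concentrations (follow-up): 16 h compound, 100 nM thapsigargin for 4 h, then extracellular luciferase luminescence.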

[7] = A High-Content qHTS Against Drug Library for the Identification of Small Molecules that Inhibit DYT1 Early Onset Primary Dystonia-Associated Cell Pathology (AID 1645839; calls by dose curve; note: series mostly up to about 46 µM)
Outline: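 High-content imaging quantified EGFP-TorsinA mislocalization in HEK293-derived cells inducibly expressing DYT1 mutant torsinA, after 48 h exposure to compound given together with tetracycline induction. Cell count served as a toxicity channel alongside %pathology.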

[8] = target: Cytochrome P450 2C9 (Homo sapiens) (UniProt P11712); assay: Cytochrome P450 family 2 subfamily C member 9 (CYP2C9) small molecule antagonists: luciferase biochemical (cell-free) qHTS assay (AID 1645842; active = well fitted curve in the direction sought with a large enough effect in the repeat runs; an effect the other way counts as inactive or inconclusive; note: nearly all actives have a fitted effect of over 55% in size; note: potency is the fitted concentration of half-maximal effect)
Chain of Cytochrome P450 2C9 (Homo sapiens) (P11712 whole entry, looked up): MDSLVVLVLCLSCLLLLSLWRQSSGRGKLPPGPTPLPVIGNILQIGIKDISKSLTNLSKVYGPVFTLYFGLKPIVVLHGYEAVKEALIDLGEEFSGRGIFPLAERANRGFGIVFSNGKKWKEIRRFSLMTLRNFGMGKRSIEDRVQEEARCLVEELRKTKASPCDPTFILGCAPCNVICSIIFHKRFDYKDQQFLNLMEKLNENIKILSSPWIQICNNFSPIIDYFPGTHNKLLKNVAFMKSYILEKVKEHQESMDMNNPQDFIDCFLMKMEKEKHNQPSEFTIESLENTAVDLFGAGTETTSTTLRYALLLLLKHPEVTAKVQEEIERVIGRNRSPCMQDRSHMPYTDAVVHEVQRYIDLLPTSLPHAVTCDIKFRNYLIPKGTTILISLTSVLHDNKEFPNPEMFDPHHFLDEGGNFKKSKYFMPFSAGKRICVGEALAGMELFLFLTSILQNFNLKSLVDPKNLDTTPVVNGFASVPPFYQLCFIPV
Outline: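 P450-Glo CYP2C9 system: proluciferin substrate with enzyme in mix containing 0.4% BSA, 10 min at room temperature, then NADPH regeneration solution added and incubated 1 h at 37C. Detection reagent stopped reaction; luminescence read after 20 min as RLU.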

[9] = target: Cytochrome P450 2D6 (Homo sapiens) (UniProt P10635); assay: Cytochrome P450 family 2 subfamily D member 6 (CYP2D6) small molecule antagonists: luciferase biochemical (cell-free) qHTS assay (AID 1645840; active = well fitted curve in the direction sought with a large enough effect in the repeat runs; an effect the other way counts as inactive or inconclusive; note: nearly all actives have a fitted effect of over 55% in size; note: potency is the fitted concentration of half-maximal effect)
Chain of Cytochrome P450 2D6 (Homo sapiens) (P10635 whole entry, looked up): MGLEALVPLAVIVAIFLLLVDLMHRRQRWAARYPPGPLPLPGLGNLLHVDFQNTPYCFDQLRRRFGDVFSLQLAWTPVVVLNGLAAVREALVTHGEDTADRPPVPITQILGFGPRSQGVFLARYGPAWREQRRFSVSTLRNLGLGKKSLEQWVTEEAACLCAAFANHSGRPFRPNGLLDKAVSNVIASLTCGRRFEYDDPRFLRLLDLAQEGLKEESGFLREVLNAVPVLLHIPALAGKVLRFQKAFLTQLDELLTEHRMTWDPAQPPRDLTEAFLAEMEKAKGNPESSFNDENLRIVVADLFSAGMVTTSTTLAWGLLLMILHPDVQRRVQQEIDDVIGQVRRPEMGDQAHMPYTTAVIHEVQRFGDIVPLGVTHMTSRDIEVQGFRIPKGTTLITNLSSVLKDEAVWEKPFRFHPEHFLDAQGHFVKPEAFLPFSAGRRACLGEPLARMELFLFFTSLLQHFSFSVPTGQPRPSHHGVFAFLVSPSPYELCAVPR
Outline: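 P450-Glo CYP2D6 system: proluciferin substrate converted by enzyme to luciferin, read by luminescence proportional to activity. Enzyme-substrate mix with compound 10 min at room temperature, then NADPH regeneration 1 h before detection reagent.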

[10] = target: Cytochrome P450 3A4 (Homo sapiens) (UniProt P08684); assay: Cytochrome P450 family 3 subfamily A member 4 (CYP3A4) small molecule antagonists: luciferase qHTS assay (AID 1645841; active = well fitted curve in the direction sought with a large enough effect in the repeat runs; an effect the other way counts as inactive or inconclusive; note: nearly all actives have a fitted effect of over 45% in size)
Chain of Cytochrome P450 3A4 (Homo sapiens) (P08684 whole entry, looked up): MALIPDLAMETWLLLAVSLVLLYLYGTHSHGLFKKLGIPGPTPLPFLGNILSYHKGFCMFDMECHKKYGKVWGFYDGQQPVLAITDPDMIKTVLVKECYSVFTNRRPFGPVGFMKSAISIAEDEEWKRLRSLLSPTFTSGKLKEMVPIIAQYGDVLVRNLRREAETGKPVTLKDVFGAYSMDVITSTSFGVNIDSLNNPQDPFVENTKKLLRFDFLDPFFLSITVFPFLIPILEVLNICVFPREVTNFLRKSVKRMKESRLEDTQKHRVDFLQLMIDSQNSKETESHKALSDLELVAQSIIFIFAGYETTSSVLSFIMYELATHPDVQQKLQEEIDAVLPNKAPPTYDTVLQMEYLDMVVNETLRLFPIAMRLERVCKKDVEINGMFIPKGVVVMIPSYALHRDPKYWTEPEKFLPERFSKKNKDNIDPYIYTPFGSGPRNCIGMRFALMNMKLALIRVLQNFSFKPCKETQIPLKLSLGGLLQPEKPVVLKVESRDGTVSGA
Outline: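 Luminescent CYP3A4 activity readout: compounds plus enzyme-substrate mix 10 min at room temperature, reaction started with NADPH regenerating system for 1 h, stopped with detection reagent, read after 20 min. Ketoconazole served as control.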

[11] = Counterscreen qHTS for small molecule stabilizers of the endoplasmic reticulum resident proteome: GLuc-NoTag assay (AID 1508627); note: series mostly up to about 76 µM
Outline: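 Counterscreen line: SH-SY5Y-GLuc-NoTag cells, treated with compound 19 hr before a 4 hr, 100 nM thapsigargin calcium depletion. Secreted Gaussia luciferase in the medium was measured by luminescence after coelenterazine was added (0.07x final), with cells unlysed.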

[12] = Cell Viability qHTS for small molecule stabilizers of the endoplasmic reticulum resident proteome (AID 1508629); conditions: cell viability counter-screen, 100 nM thapsigargin for final 4 h;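 note: compound exposure about 46 h in total before the viability read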; note: potency is the fitted concentration of half-maximal effect;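 for max response: human SH-SY5Y neuroblastoma cells carrying the GLuc-SERCaMP reporter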
[13] = Confirmatory qHTS for small molecule stabilizers of the endoplasmic reticulum resident proteome: Secreted ER Calcium Modulated Protein (SERCaMP) assay (AID 1508628); note: potency is the fitted concentration of half-maximal effect; nearly all actives have a fitted effect of over 40% in size
Outline: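 Reporter secretion upon ER calcium depletion (100 nM thapsigargin, 4 h, 37C) is measured as medium luminescence with coelenterazine, after 16 h compound pretreatment of SH-SY5Y-GLuc-SERCaMP cells; primary at three concentrations up to 38.3 uM, follow-up at 11 (up to 76.6 uM).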

Row | Compound | Potency [1] | outcome [2] | outcome [3] | Potency [4] | outcome [5] | Potency [6] | Potency [7] | Potency [8] | Potency [9] | outcome [10] | outcome [11] | Potency [12] | Potency [13] | max response [12]
1 | CC[C@H](NC(C)C)[C@H](O)c1ccc(O)c2[nH]c(=O)ccc12 | inactive | inactive | inactive | inactive | inactive | inactive | inactive | inactive | – | – | – | – | – | –
2 | CC(=O)[C@H]1CC[C@H]2[C@@H]3CC=C4C[C@@H](O)CC[C@]4(C)[C@H]3CC[C@]12C | inactive | inactive | inactive | – | inactive | inactive | inactive | inactive | inactive | – | – | – | – | –
3 | NNC(=O)c1ccncc1 | inactive | inactive | inactive | inactive | inactive | – | inactive | inactive | inactive | – | – | – | – | –
4 | O=C(O)c1ccc(-n2nc(-c3ccccc3O)nc2-c2ccccc2O)cc1 | inactive | inactive | inactive | inactive | inactive | inactive | – | inactive | inactive | inactive | – | – | – | –
5 | O=c1oc2c(O)c(O)cc3c(=O)oc4c(O)c(O)cc1c4c23 | inactive | inactive | inactive | inactive | inactive | – | inactive | inactive | inactive | – | – | – | – | –
6 | CCCN[C@H]1CCc2nc(N)sc2C1 | inactive | inactive | inactive | inactive | inactive | inactive | inactive | inactive | – | – | – | – | – | –
7 | Oc1c(Cl)cc(Cl)c2cccnc12 | 23.4 µM (active) | inactive | inactive | – | inactive | – | – | – | – | – | inactive | 20 µM (active) | – | –
8 | CNNCc1ccc(C(=O)NC(C)C)cc1 | inactive | inactive | inactive | inactive | – | inactive | inactive | inactive | inactive | – | – | – | – | –
9 | CCC(=O)O[C@]1(C(=O)CCl)[C@@H](C)C[C@H]2[C@@H]3CCC4=CC(=O)C=C[C@]4(C)[C@@]3(F)[C@@H](O)C[C@@]21C | inactive | inactive | inactive | inactive | inactive | – | inactive | 17.4 µM (active) | 11 µM (active) | – | – | – | – | –
10 | Nc1nc(F)nc2c1ncn2[C@@H]1O[C@H](CO)[C@@H](O)[C@@H]1O | inactive | inactive | inactive | – | inactive | inactive | inactive | inactive | inactive | – | – | – | – | –
11 | CC(C)(C)NC(=O)[C@H]1CC[C@H]2[C@@H]3CC[C@H]4NC(=O)C=C[C@]4(C)[C@H]3CC[C@]12C | inactive | inactive | inactive | – | inactive | inactive | inactive | – | inactive | – | – | – | – | –
12 | CCCc1nc(C)c2c(=O)[nH]c(-c3cc(S(=O)(=O)N4CCN(CC)CC4)ccc3OCC)nn12 | inactive | inactive | inactive | – | inactive | inactive | inactive | – | inactive | – | – | – | – | –
13 | O=P(O)(O)C(O)(Cc1cccnc1)P(=O)(O)O | inactive | inactive | inactive | inactive | inactive | – | inactive | inactive | inactive | – | – | – | – | –
14 | NC(=O)c1cccnc1 | inactive | inactive | inactive | inactive | inactive | inactive | inactive | inactive | inactive | – | – | – | – | –
15 | COc1c(N2CCNC(C)C2)c(F)cc2c(=O)c(C(=O)O)cn(C3CC3)c12 (stereo unspecified) | inactive | inactive | inactive | – | inactive | 20 µM (active) | inactive | inactive | inactive | – | inactive | – | 14.1 µM (active) | -1.18% and 19.6%
16 | CCC(=O)O[C@]1(C(=O)SCF)[C@H](C)C[C@H]2[C@@H]3C[C@H](F)C4=CC(=O)C=C[C@]4(C)[C@@]3(F)[C@@H](O)C[C@@]21C | inactive | inactive | inactive | inactive | inactive | – | inactive | – | inactive | – | – | – | – | –
17 | CCCc1cc(C(N)=S)ccn1 | inactive | inactive | inactive | inactive | inactive | – | inactive | inactive | inactive | – | – | – | – | –
